Screens from PubChem.
Only some compounds are listed: those with a hit (about 1.6% of all), similar ones and a draw of the others.
KCNQ2 pot – potentiators of rat KCNQ2 potassium channel; CHO-K1 KCNQ2, FluxOR thallium flux fluorescence; stronger effect = higher value; B-score at 10 µM; hit rate 0.54% among 310,000; AID 2239, 2010;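 active = fluorescence ratio B-score at least 3 SD of library B-scores, with initial fluorescence B-score within 3 of them, cut at about 5.3 in these data; same plate scores as AID 2156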;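 also: B-score of peak minus minimum over baseline fluorescence ratio after K+ and Tl+ stimulus; positive B-score means potentiation of KCNQ2 with more thallium influx and brighter signal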
KCNQ2 block – rat KCNQ2 potassium channel inhibitors, primary screen, cell-based, CHO-K1, FluxOR thallium flux, B-score. B-score at 10 µM. hit rate 1.1% among 310,000. Potassium voltage-gated channel subfamily KQT member 2 (Rattus norvegicus), O88943. 20 min; stronger effect = lower value;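 active = fluorescence ratio B-score at most minus 3 library SDs, with starting brightness B-score within 2 library SDs, cut at about -5.5 in these data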
KCNQ2 block conf – rat KCNQ2 potassium channel inhibitors, confirmation, cell-based, thallium flux; KCNQ2-expressing cells, inhibition; stronger effect = lower value; hit rate 57% among 1,000; activity change, negative = inhibition, % at 10 µM; shares compounds with KCNQ2 block; AID 493025, 2011
KCNQ1 spec – human KCNQ1 channel inhibition, counter-screen for KCNQ2 inhibitor project, cell-based, FluxOR thallium flux | shares compounds with KCNQ2 block | KCNQ1-expressing cells, FluxOR thallium flux fluorescence; stronger effect = lower value | activity change, negative = inhibition, % at 10 µM | hit rate 15% among 1,000;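 active = activity change at least 3 SD of negative controls below their mean in both duplicate wells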;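 also: CHO cells stably transfected with KCNQ1 and depolarized by potassium stimulus; peak minus minimum fluorescence over baseline after thallium addition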
Target sequence (P51787 whole entry, looked up): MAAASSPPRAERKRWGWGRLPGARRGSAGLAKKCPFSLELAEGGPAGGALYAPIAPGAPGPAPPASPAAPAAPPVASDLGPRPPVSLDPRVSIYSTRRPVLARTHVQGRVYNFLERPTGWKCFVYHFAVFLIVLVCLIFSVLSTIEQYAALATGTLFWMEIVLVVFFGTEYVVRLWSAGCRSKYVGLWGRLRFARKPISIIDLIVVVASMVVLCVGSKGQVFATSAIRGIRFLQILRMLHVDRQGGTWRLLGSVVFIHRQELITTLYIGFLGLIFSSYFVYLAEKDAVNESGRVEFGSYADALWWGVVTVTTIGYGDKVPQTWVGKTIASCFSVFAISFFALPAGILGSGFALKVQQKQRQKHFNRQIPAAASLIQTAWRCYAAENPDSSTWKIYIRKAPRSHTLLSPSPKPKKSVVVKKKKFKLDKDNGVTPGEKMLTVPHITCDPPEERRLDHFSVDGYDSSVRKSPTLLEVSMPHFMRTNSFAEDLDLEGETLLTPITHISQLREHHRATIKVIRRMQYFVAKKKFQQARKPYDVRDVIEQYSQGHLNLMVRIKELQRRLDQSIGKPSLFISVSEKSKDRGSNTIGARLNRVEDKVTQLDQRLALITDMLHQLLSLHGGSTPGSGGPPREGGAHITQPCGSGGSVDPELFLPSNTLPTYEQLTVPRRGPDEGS
CHO parental ctr – thallium flux change in parental CHO cells, counter-screen for KCNQ2 inhibitor project; hit rate 14% among 1,000; shares compounds with KCNQ2 block; stronger effect = lower value; activity change, % at 10 µM
KCNQ2 inh confirm – rat KCNQ2 channel inhibitors, confirmation, cell-based, automated patch clamp, single concentration. AID 588531, 2011. hit rate 49% among 550. calls only at 10 µM. KCNQ2-expressing cells, automated patch clamp current. shares compounds with KCNQ2 block
Hits are given with their value. Unless noted, no rule for the calls is given here.

CCOc1cc(CNCc2ccccc2)ccc1OCc1ccc(Cl)cc1 was read as KCNQ2 block inactive.
`COc1cccc(Oc2ccc(C(F)(F)F)cc2NC(=O)c2cccc(F)c2)c1` gave KCNQ2 pot inactive, KCNQ2 block -7.1, KCNQ2 block conf -26%, KCNQ1 spec inactive, CHO parental ctr inactive and KCNQ2 inh confirm inactive.
CN(CC(=O)Nc1ccc2c(c1)OCCO2)S(=O)(=O)c1ccc(F)cc1 was read as KCNQ2 block inactive.
For Cc1ccc(Sc2c(C)nn(C(=O)c3cccc(S(=O)(=O)N4CCOCC4)c3)c2C)cc1 the results were KCNQ2 pot inactive, KCNQ2 block -8.98, KCNQ2 block conf -33.0%, KCNQ1 spec inactive, CHO parental ctr inactive and KCNQ2 inh confirm inactive.
For CC1CCC(C(C)C)C(OC(=O)COC(=O)c2cccn2C)C1 (stereo not given) the results were KCNQ2 block inactive.
Screening COCC1CCN(C(=O)c2cc(COc3ccccc3SC)on2)C1 (stereo not given) returned KCNQ2 pot inactive and KCNQ2 block inactive.
O=S(=O)(c1ccccc1)N(CC(O)Cn1c2ccccc2c2ccccc21)c1ccccc1 (stereo not given) was read as KCNQ2 pot inactive, KCNQ2 block -9.55, KCNQ2 block conf inactive, KCNQ1 spec inactive and CHO parental ctr inactive.
CCOC(=O)CNc1c(-c2ccccc2)nc2ccc(Cl)cn12 was read as KCNQ2 pot inactive, KCNQ2 block -7.04, KCNQ2 block conf -32.5%, KCNQ1 spec inactive, CHO parental ctr inactive and KCNQ2 inh confirm active.
CC(NC(=O)c1ccc(Br)s1)c1ccncc1 (stereo not given) was read as KCNQ2 block inactive.
For CCOc1ccccc1/C=C(\C#N)C(=O)NC1CC1 the results were KCNQ2 block inactive.
CC1CCCN(CCCOc2ccccc2-c2ccccc2)C1 (stereo not given) was read as KCNQ2 block inactive.
For COc1cc([N+](=O)[O-])ccc1NC(=O)NNC(=O)C(C)Oc1ccc(F)cc1F (stereo not given) the results were KCNQ2 block inactive.
CC1CCN(C(=O)COc2ncnc3ccccc23)CC1 was read as KCNQ2 pot inactive and KCNQ2 block inactive.
`O=C(NCC(=O)N1CCCC(C(F)(F)F)C1)c1ccc2ccccc2c1` (stereo not given) gave KCNQ2 pot inactive, KCNQ2 block -6.87, KCNQ2 block conf inactive, KCNQ1 spec inactive and CHO parental ctr inactive.
`Cc1ccc(O)c(C(=O)c2cnc(/N=C(\N)N(C)C)nc2)c1` gave KCNQ2 pot inactive and KCNQ2 block inactive.
For COc1ccc(-c2nn(-c3ccccc3)cc2C(=O)NC(=S)NNC(=O)c2ccncc2)cc1 the results were KCNQ2 block inactive.
For Cc1ccc(C(=O)NCC(c2ccco2)N2CCc3ccccc3C2)cc1C (stereo not given) the results were KCNQ2 pot inactive, KCNQ2 block -8.8, KCNQ2 block conf -28%, KCNQ1 spec inactive and CHO parental ctr inactive.
CC(=O)N1Cc2ccccc2CC1C(=O)NCc1ccccc1F (stereo not given) was read as KCNQ2 block inactive.
COc1ccc(NC(=O)COC(=O)Cc2c(F)cccc2Cl)cc1 was read as KCNQ2 block inactive.
For CCCCCCCCCCCCCCCC(O)C(N)CO (stereo not given) the results were KCNQ2 pot inactive, KCNQ2 block -10.1, KCNQ2 block conf inactive, KCNQ1 spec inactive and CHO parental ctr inactive.
CC1(C)CC(=O)C(C(C2=C(O)CC(C)(C)CC2=O)c2cccnc2)C(=O)C1 (stereo not given) was read as KCNQ2 pot inactive and KCNQ2 block inactive.
Cc1cc(C)c(OCC(=O)Nc2ccccc2N2CCOCC2)c(C)c1 was read as KCNQ2 pot inactive, KCNQ2 block -9.4, KCNQ2 block conf inactive, KCNQ1 spec inactive and CHO parental ctr inactive.
Screening COc1cc(CN2CCNC(=O)C2CC(=O)N(C)CCCN2CCOCC2)cc(OC)c1 (stereo not given) returned KCNQ2 block inactive.
`CC(=O)c1ccc(OCC(=O)NC2CCCN(Cc3ccccc3F)C2)cc1` (stereo not given) gave KCNQ2 block inactive.
